Laboratory results from PubChem BioAssay.

assay: binders of probe aFST on microarray, primary screen, stem cell growth factor project, biochemical, small-molecule microarray, fluorescence 635/667 (AID 1086); conditions: higher = more signal;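 note: score merges 667 nm fluorescence with signal-to-noise of each printed compound spot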

| SMILES | composite z-score |
| --- | --- |
| CO[C@@H]1COC(=O)CC=C[C@@H](C)[C@H](OC)COC(=O)CC=C[C@H]1C | 0.169 |
| O=C1O[C@H](c2ccccc2)[C@H](c2ccccc2)N2[C@H]1[C@@H](C(=O)Nc1nc3ccccc3s1)[C@]1(C(=O)Nc3ccc(C#CC4(O)CCCCCC4)cc31)[C@H]2c1ccc(O)cc1 | 0.668 |
| O=C1O[C@@H](c2ccccc2)[C@@H](c2ccccc2)N2[C@@H](c3ccccc3OCCO)[C@]3(C(=O)Nc4ccc(C#CC5=CCCCC5)cc43)[C@@H](C(=O)O)[C@H]12 | 0.415 |
| O=C1O[C@@H](c2ccccc2)[C@@H](c2ccccc2)N2[C@@H](c3ccc(O)cc3)[C@]3(C(=O)Nc4ccccc43)[C@@H](C(=O)N3CCN(c4ncccn4)CC3)[C@H]12 | 0.0944 |
| C[N+](C)(C)CCCCNC(=O)[C@@H]1C[C@@H]2C(=O)N3CCC[C@H]3C(=O)N2[C@@H]1c1cccc(OCCO)c1 | 0.209 |
| C=CC[C@@]1(C(=O)N2CCOCC2)N=C(c2ccc(OCCCO)cc2)O[C@@H]1c1ccccc1 | -0.298 |
| CCC#CCN(Cc1ccccc1Br)[C@H](/C=C/c1ccccc1)[C@@H](O)Cc1ccccc1 | -0.465 |
| O=C(NCc1ccccc1)c1ccc(Br)cc1[N+](=O)[O-] | 0.514 |
| CC(C)N1CC=CC23O[C@@H]4/C=C\CCCOC(=O)C4[C@H]2C(=O)N(CCCCCO)[C@@H]3C1=O (stereo partly specified) | -0.729 |
| O=C1OCC=C[C@H]2OC34C=CCN(Cc5ccccc5)C(=O)[C@H]3N(CCO)C(=O)[C@@H]4[C@@H]12 (stereo partly specified) | -0.331 |
| O=C1O[C@H](c2ccccc2)[C@H](c2ccccc2)N2[C@H]1[C@@H](C(=O)NC[C@H](O)c1ccccc1)[C@]1(C(=O)Nc3ccc(C#CC4=CCCCC4)cc31)[C@H]2c1ccc(OCCO)cc1 | 0.681 |
| COc1ccc(-c2ccccc2[C@@H]2N[C@H](C(=O)O)CC[C@H]2C)cc1 | 0.0952 |
| CCOC(=O)C[C@H]1[C@H](OC(=O)c2cc3ccccc3oc2=O)[C@@H](NC(=O)C2CCCCC2)c2cc(OCCCO)ccc2N1C(=O)c1ccc2ccccc2n1 | 0.33 |
| NC(=O)NCC#Cc1ccc2c(c1)[C@]1(C(=O)N2)[C@H](C(=O)N2CCCCCCC2)[C@H]2C(=O)O[C@H](c3ccccc3)[C@H](c3ccccc3)N2[C@@H]1c1ccccc1OCCO | 3.38 |
| Cc1ccc(N2C(=O)c3ccccc3[C@@H](C(=O)NCc3ccccc3)[C@@H]2c2ccc(CO)cc2)nc1 | 0.174 |
| COC(=O)C(CC#Cc1ccc2c(c1)[C@]1(C(=O)N2)[C@H](C(=O)N2CCCCCCC2)[C@H]2C(=O)O[C@H](c3ccccc3)[C@H](c3ccccc3)N2[C@@H]1c1ccc(O)cc1)C(=O)OC | -0.137 |
| COc1ccc([Si](C)(C)[C@@H]2[C@@H](CCO)O[C@]3(C(=O)N(Cc4ccc(NC(=O)[C@H](C)O)cc4)c4ccccc43)[C@H]2C)cc1 | 0.152 |
| C=CCNC(=O)[C@@H]1[C@H]2C(=O)O[C@H](c3ccccc3)[C@H](c3ccccc3)N2[C@H](c2ccc(OCCO)cc2)[C@@]12C(=O)N(C(=O)OCCOC)c1ccc(C#CC3(O)CCCCCC3)cc12 | 0.624 |

| SMILES | composite z-score |
| --- | --- |
| CC1CC/C=C\[C@H]2OC34C=CCN(Cn5nnc6ccccc65)C(=O)[C@H]3N(C(C)CO)C(=O)[C@@H]4C2C(=O)O1 (stereo partly specified) | -0.134 |
| COc1ccc([Si](C)(C)[C@H]2[C@H](CC(=O)N(CCO)Cc3ccccc3)O[C@@]3(C(=O)N(C)c4ccccc43)[C@@H]2C)cc1 | 0.291 |
| CO[C@H]1COC(=O)[C@H](CCSC)NC(=O)CC=C[C@@H](C)COC(=O)[C@@H](OCc2ccccc2)C=C[C@@H]1C | -0.327 |
| C=CCOC(=O)[C@@H]1[C@H]2C(=O)O[C@H](c3ccccc3)[C@H](c3ccccc3)N2[C@H](c2ccc(OCCOC(=O)[C@H]3C[C@H]4C(=O)N[C@@H](CCCCNC(C)=O)C(=O)N4[C@H]3c3ccc(O)cc3)cc2)[C@@]12C(=O)Nc1ccc(I)cc12 | -0.0007 |
| O=[N+]([O-])c1ccc(C[n+]2ccc3ccc(O)cc3c2)o1 | 0.147 |
| COCCOC(=O)N1C(=O)[C@@]2(c3cc(C#CC4=CCCCC4)ccc31)[C@H](C(=O)NC[C@H](O)c1ccccc1)[C@H]1C(=O)O[C@H](c3ccccc3)[C@H](c3ccccc3)N1[C@@H]2c1ccccc1OCCO | 0.881 |
| CCOC(=O)C1=CC[C@@H](c2ccc(-c3ccc(OCc4ccccc4)cc3)c(OC)c2)N(S(=O)(=O)c2ccc(C)cc2)[C@H]1c1ccccc1 | 0.9 |
| COC(=O)[C@@]1(Cc2ccc(OC)cc2)[C@H]2c3cc(C(=O)N(C)C)n(Cc4ccc(C)c(F)c4F)c3C[C@H]2CN1C(=O)c1ccccc1 | 0.588 |
| CCCC=C(CCC)[C@@H](NS(=O)(=O)c1ccc(-c2ccccc2)cc1)c1ccc(C(=O)OC)cc1 | -0.212 |
| CCOC(=O)[C@H]1C/C=C/C[C@H](C(=O)OCC)C(=O)O[C@H]2[C@@H](OC)O[C@H](CO)[C@@H](OC(=O)Nc3ccc(Br)cc3)[C@@H]2OC1=O | 0.449 |
| C=C[C@H](OC)[C@@H](OC(=O)Nc1ccc(SC)cc1)c1ccc(O)c(F)c1 | -0.212 |
| COCCOC(=O)N1C(=O)[C@@]2(c3cc(C#CCNC(N)=O)ccc31)[C@H](c1ccc(OCCO)cc1)N1[C@H](c3ccccc3)[C@H](c3ccccc3)OC(=O)[C@H]1[C@@H]2C(=O)N1CCCCCCC1 | 1.46 |
| CN(C)c1ccc(C(O)C2C=CC3C(=O)NC(=O)C3N2Nc2ccc(Cl)cc2Cl)cc1 (stereo unspecified) | 1.38 |
| COCCOC(=O)N1C(=O)[C@@]2(c3cc(C#CCC(C(=O)OC)C(=O)OC)ccc31)[C@H](C(=O)N1CCN(c3ncccn3)CC1)[C@H]1C(=O)O[C@H](c3ccccc3)[C@H](c3ccccc3)N1[C@@H]2c1ccc(O)cc1 | -0.304 |
| COCCOC(=O)N1C(=O)[C@@]2(c3ccccc31)[C@H](C(=O)N1CCc3cc(OC)c(OC)cc3C1)[C@H]1C(=O)O[C@H](c3ccccc3)[C@H](c3ccccc3)N1[C@@H]2c1ccccc1OCCO | 0.481 |
| CC(C)=C1C(=O)C(c2ccccc2)=C2CN3C(=O)N(CCc4ccccc4)C(=O)[C@]3(Cc3ccccc3)[C@H]21 | 0.0891 |
| CO[C@H]1COC(=O)CC=C[C@H](C)COC(=O)[C@@H](OCc2ccccc2)C=C[C@@H]1C | -0.0875 |
| [N-]=[N+]=NCc1ccccc1C[C@@]1(C(=O)N2CCOCC2)N=C(c2ccc(OCCCO)cc2)O[C@@H]1c1ccccc1N=[N+]=[N-] | 0.889 |
